Cardio protect: modulators protecting cardiomyocytes from myocardial damage; H9c2 cardiomyocytes, H2O2 injury protection, ATPLite, 2 h; protection from H2O2 cell death, % at 20 µM; 0.63% of 360,000 active;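 active = compounds giving at least 50% protection of heart cells from peroxide-induced death in the single-dose screen, raw or plate-pattern-corrected value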
GRK2 aptamer HTS: human GRK2 inhibition via aptamer displacement; 0.59% of 330,000 active; inhibition of aptamer binding, % at 10 µM; bead flow cytometry, FAM-aptamer displacement from GRK2;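 active = inhibition of aptamer binding above 40%, roughly 3 SD of noise, on plates passing a quality check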;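 note: median bead fluorescence of bound FAM aptamer so fluorescent compounds give negative values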
Neddyl block: blocks human cullin neddylation; P61081+Q13564; TR-FRET cullin neddylation, biochemical; inhibition, % at 25 µM; 0.58% of 360,000 active; AID 651699; in the data active = inhibition above about 36%
HDAC3 inh: blocks human histone deacetylase 3; 0.15% of 320,000 active; inhibition, % at 8.3 µM; O15379; recombinant HDAC3, fluorogenic peptide/trypsin coupled, fluorescence; AID 2718; in the data active = inhibition above about 26%, passing the limit was not always enough
Target sequence (O15379 whole entry, looked up): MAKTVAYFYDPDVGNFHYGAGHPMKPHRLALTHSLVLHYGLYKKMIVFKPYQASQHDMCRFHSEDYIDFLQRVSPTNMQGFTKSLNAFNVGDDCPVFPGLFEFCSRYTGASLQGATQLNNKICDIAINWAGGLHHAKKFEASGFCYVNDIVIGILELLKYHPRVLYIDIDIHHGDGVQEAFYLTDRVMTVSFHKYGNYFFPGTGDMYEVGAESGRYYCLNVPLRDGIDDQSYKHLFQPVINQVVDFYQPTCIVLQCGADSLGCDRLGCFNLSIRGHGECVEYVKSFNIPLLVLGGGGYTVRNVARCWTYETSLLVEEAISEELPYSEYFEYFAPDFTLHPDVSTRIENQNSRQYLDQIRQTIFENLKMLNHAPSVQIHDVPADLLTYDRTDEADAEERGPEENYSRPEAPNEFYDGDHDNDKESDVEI
Neddyl inh conf: confirmation of human cullin neddylation inhibitors. AID 652217. shares compounds with Neddyl block. TR-FRET cullin neddylation biochemical assay. calls only at 25 µM. 13% of 1,800 active; in the data active = inhibition above about 40%;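 note: neddylation substrate is the cullin 1 ring ligase complex with SKP2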
Hits are given with their value; . = inactive; / = no result given; + = active, no number. The list is not random: actives were taken first. Their share in the collection is about 1.8%.

SMILES	Cardio protect	GRK2 aptamer HTS	Neddyl block	HDAC3 inh	Neddyl inh conf
O=C(CSc1nc2ccccc2c(=O)[nH]1)N1CCCCC1	71	.	.	.	/
CC(=O)c1c(C(C)=O)c(C)n(-c2nc(-c3ccc(C)c(C)c3)c(C)s2)c1C	.	.	.	.	/
COc1ccc(S(=O)(=O)NCC(=O)Nc2ccc3c(c2)OCCO3)cc1OC	.	.	.	.	/
COc1cc(/C=C/C(=O)Nc2ccc(N3CCCCC3)c(S(=O)(=O)Nc3ccccc3Cl)c2)cc(OC)c1OC	.	.	42.3	.	.
Cc1ccc(C(NC(=O)c2ccccc2)C(Cl)(Cl)Cl)cc1 (stereo unspecified)	.	.	.	.	/
CN1CCc2c(sc3nc(SCC(=O)N4CCOCC4)nc(N)c23)C1	.	.	42	.	.
Cc1cc(C)c2nc(-c3cccc(Cl)c3)c(C)c(C(=O)N3CCOCC3)c2c1	.	.	.	.	/
COc1ccc(CCNC(=O)CCNS(=O)(=O)c2cccc(Cl)c2)cc1OC	.	.	.	.	/
C/C(=N\NC(=O)c1cccc(S(=O)(=O)Nc2cccc(Cl)c2)c1)c1cccs1	.	.	43.8	.	.
O=C(Cn1nc(-c2ccco2)ccc1=O)Nc1cc(Cl)ccc1Cl	.	.	47.2	.	.
COC(=O)c1ccc(-c2ccc(/C=N/NC(=O)Cc3nnc(N)s3)o2)cc1	.	.	51.4	.	.
CC(Oc1ccccc1F)c1ccnc2nc(/N=C/N(C)C)nn12 (stereo unspecified)	.	.	47.1	.	.
Cc1cnc(NC(=O)c2ccc(-c3ccc([N+](=O)[O-])cc3)o2)s1	.	.	.	.	/
COc1ccc2cc3cc(C(=O)N4CCCC(C)C4)oc3nc2c1 (stereo unspecified)	.	.	45	.	.
CCn1cc(C(=O)O)c(=O)c2cc(F)c(N3CCN(C(=O)Nc4ccccc4)CC3)cc21	.	.	53	.	.
Cc1cnc(NC(=O)c2ccc(-c3nc4ccccc4s3)o2)s1	.	.	41.3	.	.
COc1ccc(-c2[nH]c(-c3cccc(OC)c3)nc2SCC(=O)NCc2ccco2)cc1	.	.	42.1	.	.
CC(C)CCn1c(=O)c2ccccc2n2c(=S)[nH]nc12	.	.	.	.	/
Nc1ccc(S(=O)(=O)NC(Cc2ccccc2)C(=O)O)cc1 (stereo unspecified)	.	.	.	.	/
O=C(O)c1cc(-c2ccc3c(c2)OCO3)nc2ccccc12	.	.	.	.	/
CCc1ccccc1NS(=O)(=O)c1ccc2[nH]cc(C(=O)NCC3CCCO3)c(=O)c2c1 (stereo unspecified)	.	.	.	.	/
O=C(CSc1cn(CCNC(=O)c2cccs2)c2ccccc12)NCc1ccccc1	.	.	.	.	/
CCN(CC)C(=O)CSc1ncccc1-c1nc2ccccc2[nH]1	.	.	43	.	.
CCOc1ccc(C(=O)N2CCN(Cc3ccccc3)CC2)cc1OCC	.	/	.	/	/
N#Cc1nc(-c2ccco2)oc1NCc1ccccc1Cl	.	.	39	.	.
SMILES	Cardio protect	GRK2 aptamer HTS	Neddyl block	HDAC3 inh	Neddyl inh conf
COc1cccc(NC(=O)CCC(=O)N2CC(C)Oc3ccc(C)cc32)c1 (stereo unspecified)	.	.	.	/	/
O=S(=O)(c1cccc2nonc12)N1CCCCC1	.	.	.	.	/
Cc1cc(C)n(-c2ccc3nnc(C)n3n2)n1	.	.	36.2	.	.
O=C1CCCC(O)=C1C=NCc1ccccc1	.	.	.	.	/
Cc1cc(NC(=O)C(C)SCC(=O)Nc2ccc(Br)cc2Br)no1 (stereo unspecified)	.	.	.	.	/
CC(C)[C@H](NC(=O)c1ccccc1Cl)C(=O)Nc1nc(-c2ccccn2)cs1	70	.	.	.	/
Cc1c(NC(=O)CN2CCN(c3ccccc3)CC2)c(=O)n(-c2ccccc2)n1C	.	.	.	.	/
CCN(CC)S(=O)(=O)c1cccc(-c2nn(-c3ccccc3)cc2/C=C(\C#N)C(=O)NCc2ccco2)c1	.	.	39	.	.
COC(=O)CC1C(=O)NCCN1C(=O)CSc1nc2cc(Cl)ccc2o1 (stereo unspecified)	.	.	.	.	/
Nc1ccc(C(=O)N/N=C2\CCCc3c2[nH]c2ccccc32)cc1	.	.	45	.	.
COc1ccc(NC(=O)c2cc3ccccc3cc2O)cc1	.	.	.	.	/
COCCCNC(=O)/C(C#N)=C/c1c(N2CCN(c3ccc(OC)cc3)CC2)nc2c(C)cccn2c1=O	.	.	54.9	.	.
c1cc2c3c(cccc3c1)-c1cnccc1-2	.	/	55.7	/	+
O=C(CSc1ccc(-c2cccc([N+](=O)[O-])c2)nn1)N1CCCCC1	.	.	.	.	/
COc1ccc(-c2nc(SC(C)C(=O)NC3CC3)n[nH]2)cc1 (stereo unspecified)	.	/	.	/	/
CC(C)(C)NC(=O)COC(=O)c1c2c(nc3ccccc13)CCC2	50	.	.	.	/
CN(C)c1ccc(/C=N/NC(=O)CCCCCNC(=O)c2ccccc2)cc1	.	.	43	/	+
COc1ccccc1/C=N/Nc1cc(C)nc2ccc(C)cc12	.	.	40.0	.	.
Nc1ncnc2c1ncn2C1OC(COP(=O)(O)O)C(O)C1O (stereo unspecified)	.	.	56.3	.	+
CCOC(=O)C1=NN(c2ccc(C)cc2)CC1C(=O)OC (stereo unspecified)	.	.	38.6	.	.
C/C(=N\NC(=O)c1ccc(N2CCCC2=O)cc1)c1ccc(O)cc1O	.	.	63	.	.
O=C(NCC(c1cccs1)N1CCOCC1)c1ccc(Cl)nc1 (stereo unspecified)	.	.	.	.	/
CC1CCN(C(=O)Nc2ccc3nsnc3c2)CC1	.	.	44.5	.	+
O=C(COC(=O)C(c1ccccc1)c1ccccc1)NCc1ccco1	.	.	.	.	/
CCSc1nnc(-c2ccc(S(=O)(=O)N3CCOCC3)cc2)n1C	.	.	39	.	.
SMILES	Cardio protect	GRK2 aptamer HTS	Neddyl block	HDAC3 inh	Neddyl inh conf
Cc1cc(F)ccc1S(=O)(=O)Nc1ccccc1C(=O)NCc1cccnc1	.	.	44	.	.
NC(=O)c1nsc(C(=O)N(c2ccccc2)C(C(=O)NCc2ccc(F)cc2)c2ccc(O)cc2)c1N (stereo unspecified)	50	.	.	.	/
S=C(Nc1ccc(Cl)c(Cl)c1)NN1CCOCC1	.	.	.	.	/
CCCN(CCC)CCCNC(=O)c1cc2c(=O)n(C)c3ccccc3c2n1C	.	.	.	.	/
CCOC(=O)C1=C(C)Nc2nnnn2C1c1ccccc1Cl (stereo unspecified)	.	.	.	.	/
CCOC(=O)c1c(C)[nH]c(C(C)=NNC(=O)Cn2nc(C)cc2C)c1C	.	.	.	.	/
Cc1ccc(-c2nn3c(C)nnc3c3ccccc23)cc1S(=O)(=O)NCCO	.	.	.	.	/
Cc1ccc(NC(=O)c2cc3ccccc3cc2O)cc1	.	.	43	.	.
Cn1cncc1C#Cc1ccc2cc(CCO)oc(=O)c2c1	.	.	36.7	.	.
Cc1ccc(F)cc1C(=O)N1CCOCC1c1cc(C(=O)NCc2ccccc2)no1 (stereo unspecified)	.	/	.	/	/
COc1ccc(-c2nc(CS(=O)CC(=O)NCCN3CCCCC3C)c(C)o2)cc1OC (stereo unspecified)	.	.	.	.	/
CC1CCc2c(sc(N)c2C(N)=O)C1 (stereo unspecified)	.	.	40.2	.	.
CC(=O)Nc1cccc(-c2ccnc3c2CC(C)(C(=O)Nc2cccnc2)O3)c1 (stereo unspecified)	.	/	.	/	/
Cc1cccc(/C=N/NC(=O)c2c(-c3ccccc3)noc2C)c1O	54	.	.	.	/
